The target of experiment [1] is Cellular tumor antigen p53 (Homo sapiens) (UniProt P04637). Briefly: TOX21_p53_BLA_p2_ratio: Tox21 HCT-116 p53 Agonism Beta-lactamase Assay, Ratio, Phase 2 (AID 2283592). The essentials: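 DMSO-normalized, positive-direction endpoint derived from the 460 nm/530 nm FRET ratio in HCT116 p53 beta-lactamase reporter cells exposed 16 h at 37C and loaded with CCF4-AM for 2 h.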

Experiment [2] is described as follows: TOX21_p53_BLA_p3_viability: Viability Assessment in the Tox21 HCT-116 p53 Agonism Beta-lactamase Assay, Phase 3 (AID 2283593).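 Further: cells exposed to compound for 16 h before reading.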 The essentials: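 Cellular ATP was quantified by CellTiter-Glo luminescence, read after 30 min at room temperature. Beforehand, HCT116 cells (4000/well) received compound 5 h post-seeding, 217-fold diluted from DMSO, then incubated 16 h at 37C.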

In experiment [3] the target is Cellular tumor antigen p53 (Homo sapiens) (UniProt P04637). The experiment is described as follows: TOX21_p53_BLA_p5_ratio: Tox21 HCT-116 p53 Agonism Beta-lactamase Assay, Ratio, Phase 5 (AID 2283599). The essentials:
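Beta-lactamase reporter ratio (blue 460 nm over green 530 nm, 405 nm excitation) after 2 h CCF4-AM loading, in HCT-116 cells exposed 16 h at 37 C to compounds pinned at 217-fold dilution. Increases relative to DMSO baseline scored.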

Experiment [4] shares this target. The experiment is described as follows: TOX21_p53_BLA_p4_ratio: Tox21 HCT-116 p53 Agonism Beta-lactamase Assay, Ratio, Phase 4 (AID 2283601). The essentials: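 Signal is the blue/green (460nm/530nm) ratio of cleaved versus uncleaved CCF4-AM substrate, read after 2 h substrate loading. Cells were HCT116 carrying the p53-responsive beta-lactamase reporter, dosed 16 h at 37C, 5% CO2; CellTiter-Glo measured in parallel.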

A short description of experiment [5]: TOX21_p53_BLA_p4_viability: Viability Assessment in the Tox21 HCT-116 p53 Agonism Beta-lactamase Assay, Phase 4 (AID 2283597).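 Further: hits lower the luminescence signal meaning cytotoxicity.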 The essentials:
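In this multiplexed secondary endpoint, HCT116 cells (4000 per well, compound at 5 h, 16 h treatment) received CellTiter-Glo after the beta-lactamase read. Luminescence after 30 min RT reflects ATP, and falling signal marks cytotoxicity.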

Experiment [6] can be described thus: TOX21_p53_BLA_p5_viability: Viability Assessment in the Tox21 HCT-116 p53 Agonism Beta-lactamase Assay, Phase 5 (AID 2283600). In outline: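 Here cell health was gauged by ATP levels in wells holding 4000 cells, each treated 16 h with DMSO-delivered compounds at 217-fold dilution; reduced luminescence marked toxicity.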
Experiment [7] in a line: Tanguay_ZF_120hpf_MORT_legacy: (Legacy) Oregon State University Tanguay Lab 120 Hour Post-fertilization zebrafish Assay for Mortality (AID 2283633). In outline:
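Single dechorionated Tropical 5D embryos were held with test chemical (0.64% DMSO final) from 6 to 120 hpf at 28C under foil. Deaths at 24 or 120 hpf were recorded as binary calls, analysed for increase over DMSO controls.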

Experiment [8] is described as follows: Tanguay_ZF_120hpf_YSE_legacy: (Legacy) Oregon State University Tanguay Lab 120 Hour Post-fertilization zebrafish Assay for Yolk Sac Edema (AID 2283634). In outline:
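Single dechorionated embryos were held in sealed plates at 28C with test chemical (0.64% DMSO final) from 6 hpf until 120 hpf. Edema of the yolk sac was then recorded as a binary endpoint; non-mortality endpoints were skipped for dead embryos.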

Experiment [9] can be described thus: Tanguay_ZF_120hpf_AXIS_legacy: (Legacy) Oregon State University Tanguay Lab 120 Hour Post-fertilization zebrafish Assay for Body Axis Malformation (AID 2283635). In outline:
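Each dechorionated embryo was exposed alone from 6 hpf, with DMSO at 0.64% (vol/vol) and trimethyltin chloride 5 uM as positive control. Axis malformation was recorded at 120 hpf unless the embryo had died.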

Experiment [10] is described as follows: Tanguay_ZF_120hpf_EYE_legacy: (Legacy) Oregon State University Tanguay Lab 120 Hour Post-fertilization zebrafish Assay for Eye Malformation (AID 2283636).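 Further: binary presence or absence of eye malformation scored by brightfield in 120 hpf larvae.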 The essentials:
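Binary brightfield scoring of eye defects at 120 hpf after static exposure from 6 hpf of single pronase-dechorionated wild-type embryos (28C, 0.64% DMSO). Non-mortality endpoints omitted where embryos died; fit vs DMSO.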

Experiment [11] in a line: Tanguay_ZF_120hpf_SNOU_legacy: (Legacy) Oregon State University Tanguay Lab 120 Hour Post-fertilization zebrafish Assay for Snout Malformation (AID 2283637). In outline: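 Binary snout-malformation call at 120 hpf in wild-type 5D embryos, chorion removed by pronase, under static exposure from 6 hpf at 28C (0.64% DMSO). Embryos dying by 24 or 120 hpf excluded.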
Experiment [12] can be described thus: Tanguay_ZF_120hpf_JAW_legacy: (Legacy) Oregon State University Tanguay Lab 120 Hour Post-fertilization zebrafish Assay for Jaw Malformation (AID 2283638). In outline:
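Wild-type 5D embryos, chorion removed at 4 hpf, dosed singly from 6 hpf; 28C static, sealed, foil-covered, to 120 hpf. Endpoint: jaw defect yes/no (brightfield); mortality excludes scoring.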

A short description of experiment [13]: Tanguay_ZF_120hpf_OTIC_legacy: (Legacy) Oregon State University Tanguay Lab 120 Hour Post-fertilization zebrafish Assay for Otic Vesicle Malformation (AID 2283639). The essentials: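 Statically exposed wild-type 5D zebrafish embryos, kept sealed and dark at 28C through 120 hours post fertilization, were examined by brightfield microscopy for otic vesicle defects. Responses were recorded as present or absent and analysed relative to DMSO.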

Experiment [14] in a line: Tanguay_ZF_120hpf_PE_legacy: (Legacy) Oregon State University Tanguay Lab 120 Hour Post-fertilization zebrafish Assay for Pericardial Edema (AID 2283640). The essentials:
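Zebrafish larvae are exposed from early development to 120 hpf at 28C, with 0.64% DMSO final. Each surviving larva receives a yes/no pericardial edema call by brightfield imaging, analysed relative to the DMSO baseline.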

The nature of experiment [15]: Tanguay_ZF_120hpf_BRAI_legacy: (Legacy) Oregon State University Tanguay Lab 120 Hour Post-fertilization zebrafish Assay for Brain Malformation (AID 2283641). The essentials: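 Static exposure of staged wild-type embryos until 120 hpf, kept at 28C with light excluded and final DMSO of 0.64% (vol/vol). Presence or absence of brain malformation was noted under brightfield; mortality precluded scoring.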

The nature of experiment [16]: Tanguay_ZF_120hpf_SOMI_legacy: (Legacy) Oregon State University Tanguay Lab 120 Hour Post-fertilization zebrafish Assay for Somite Malformation (AID 2283647). In outline: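 Somitogenesis defects are recorded as binary calls in whole larvae at 120 hpf after continuous static chemical exposure starting at 6 hpf in dechorionated 5D embryos. DMSO serves as negative control and baseline.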

The nature of experiment [17]: Tanguay_ZF_120hpf_PFIN_legacy: (Legacy) Oregon State University Tanguay Lab 120 Hour Post-fertilization zebrafish Assay for Pectoral Fin Malformation (AID 2283648).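 Further: each larva judged yes or no for fin defect by brightfield with dead larvae skipped.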 In outline: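 Pectoral fin malformation was recorded as a binary endpoint at 120 hpf in wild-type Tropical 5D larvae, which had been dechorionated and exposed statically from 6 hpf at 28C in 0.64% DMSO. Dead embryos were excluded.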

Experiment [18] is described as follows: Tanguay_ZF_120hpf_CFIN_legacy: (Legacy) Oregon State University Tanguay Lab 120 Hour Post-fertilization zebrafish Assay for Caudal Fin Malformation (AID 2283649). The essentials:
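Single dechorionated 5D wild-type embryos are dosed at 6 hpf (final DMSO 0.64%) and held statically at 28C. Caudal fin malformation is recorded as present or absent at 120 hpf under brightfield, excluding dead embryos.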

Experiment [19] can be described thus: Tanguay_ZF_120hpf_PIG_legacy: (Legacy) Oregon State University Tanguay Lab 120 Hour Post-fertilization zebrafish Assay for Pigmentation Malformation (AID 2283650). In outline: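 Pigment malformation recorded as a binary call at 120 hpf in zebrafish (Tropical 5D) exposed singly from 6 hpf after pronase dechorionation. Static, sealed, 28C exposure, 0.64% DMSO; mortality excludes scoring; positive-direction fit against DMSO.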

Experiment [20] addresses Cellular tumor antigen p53 (Homo sapiens) (UniProt P04637). The experiment is described as follows: TOX21_p53_BLA_p3_ratio: Tox21 HCT-116 p53 Agonism Beta-lactamase Assay, Ratio, Phase 3 (AID 2283596). The essentials: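 Cells were seeded at 4000/well, rested 5 h at 37C, then dosed with DMSO compound solutions (217-fold dilution) for 16 h. CCF4-AM substrate was loaded for 2 h at room temperature, and the 460/530 nm emission ratio was fitted for gain of signal versus DMSO.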

Records with an inconclusive call do not appear. Calls of active or inactive are those of the source. How the source made its calls: active means hit-call score of the fitted dose curve at least 0.9, where 1 is the maximum; inconclusive means response in the unintended direction; inactive means score below 0.9.

Chain of Cellular tumor antigen p53 (Homo sapiens) (P04637 whole entry, looked up): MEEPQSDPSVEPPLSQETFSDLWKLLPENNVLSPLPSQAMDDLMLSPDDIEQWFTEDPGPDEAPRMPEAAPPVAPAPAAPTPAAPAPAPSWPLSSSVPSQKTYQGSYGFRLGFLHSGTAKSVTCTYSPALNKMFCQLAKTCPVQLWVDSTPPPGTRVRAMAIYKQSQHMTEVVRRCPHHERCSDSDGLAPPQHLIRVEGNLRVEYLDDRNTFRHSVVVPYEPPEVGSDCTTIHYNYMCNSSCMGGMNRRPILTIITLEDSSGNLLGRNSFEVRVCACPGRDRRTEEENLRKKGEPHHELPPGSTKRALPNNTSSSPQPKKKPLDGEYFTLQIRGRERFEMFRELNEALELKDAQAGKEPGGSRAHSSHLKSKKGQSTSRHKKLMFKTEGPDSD

For the molecule `CC(=O)Nc1ccc(C)cc1C`, the outcome in experiment [1], in experiment [2], in experiment [3] and in experiment [4] was inactive.
In the case of `CC(C)C1CCC(O)CC1` (stereo not drawn), the outcome in experiment [1], in experiment [2], in experiment [5], in [6] and in experiment [4] was inactive.
Take `O=C(O)c1ccc([N+](=O)[O-])cc1`: the result in [1], in experiment [2], in [5], in experiment [3], in experiment [6] and in experiment [4] was inactive. The molecule was classed as inactive in experiment [7], in experiment [8], in experiment [9], in experiment [10], in experiment [11] and in experiment [12]. Moreover, the result in experiment [13], in [14], in experiment [15], in experiment [16], in [17] and in [18] was inactive. The molecule was classed as inactive in experiment [19].
Take `CC(C)=CCCC(C)=CCCC(C)=CCO`: the result in experiment [1], in [2], in experiment [3], in experiment [6] and in experiment [4] was inactive.
Turning to `Nc1ccc(S(=O)(=O)O)c(N)c1`, the outcome in [1], in experiment [2], in [5], in experiment [3], in [6] and in experiment [4] was inactive.
As to `COc1ccc(NC(=O)CC(C)=O)cc1`, the result in [1], in experiment [2], in experiment [3], in [6] and in experiment [4] was inactive.
In the case of `CC1(C)CCC(C)(C)c2cc(C(=O)Nc3ccc(C(=O)O)cc3)ccc21`, the AC50 in [1] was 61.2 µM (active); in experiment [2], 46.1 µM (active); in experiment [5], 32.5 µM (active); in experiment [3] it was 46.2 µM (active); in experiment [6], 39.5 µM (active); in experiment [4], 46.9 µM (active).
As to `O=C(O)CCCCCCCC(=O)O`, the outcome in experiment [1], in experiment [2], in experiment [3], in experiment [6] and in experiment [4] was inactive.
With `O=C[C@@H](O)[C@H](O)[C@H](O)CO`, the result in [1], in experiment [2], in [6] and in experiment [4] was inactive.
For `CC(=O)c1c(C)cc(C(C)(C)C)cc1C`, the outcome in experiment [1], in experiment [2], in experiment [5], in experiment [3], in [6] and in [4] was inactive.
As for `O=Cc1ccc(Cl)c([N+](=O)[O-])c1`, the result in [1], in experiment [5], in experiment [3] and in experiment [4] was inactive.
With `CCCCO`, the result in [1], in experiment [20], in experiment [5], in experiment [3], in experiment [6] and in experiment [4] was inactive.
In the case of `CN(C)CCCN`, the outcome in [1], in experiment [20], in [5], in experiment [3], in experiment [6] and in experiment [4] was inactive.
For `C=CC(=O)OCCOCCOCC`, the outcome in experiment [1], in experiment [20], in experiment [3], in experiment [6] and in experiment [4] was inactive.
`COC(C(=O)O)c1ccccc1` (stereo not drawn): the result in experiment [1] and in [5] was inactive.
For `CC(C)=CCC/C(C)=C/COC=O`, the outcome in experiment [1], in experiment [5], in experiment [3], in [6] and in experiment [4] was inactive.

(Values after PubChem BioAssay (EPA / NIEHS).)
